In PubChem BioAssay (EPA / NIEHS):
Results filed as inconclusive are left out. Some compounds were tested as several samples or in several runs, with calls that do not always agree. Calls of active or inactive are those of the source. How the source made its calls, unless noted: active means hit-call score of the fitted dose curve at least 0.9, where 1 is the maximum; inactive means score below 0.9.

Experiments:
[1] = BSK_3C_VCAM1: BioMAP Diversity Plus: 3C Assay for Vascular cell adhesion molecule 1 (VCAM1) Biomarker Activity (AID 2282999); conditions: BioMAP 3C HUVEC, VCAM1 ELISA, cytokine-stimulated; actives raise or lower the signal
Method in brief: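 Human umbilical vein endothelial cells (3C system), biomarker read by ELISA 24 h after dosing; bidirectional fit against DMSO baseline. Cytotoxicity tracked by SRB total-protein staining in parallel cultures at biomarker time.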

[2] = BSK_4H_Eotaxin3: BioMAP Diversity Plus: 4H Assay for Eotaxin 3 Biomarker Activity (AID 2283000); conditions: primary human endothelial cells (HUVEC); actives raise or lower the signal
Method in brief: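 Chemicals were added to human umbilical vein endothelium cultures, and Eotaxin-3 was quantified by ELISA at 24 h. Values were derived by bidirectional fitting with DMSO serving as negative control and activity baseline.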

[3] = target: human Peroxisome Proliferator-activated Receptor alpha (PPARa), PPARA (gene 5465) (UniProt Q07869); assay: ATG_PPARa_TRANS: Attagene TRANS-FACTORIAL HepG2 Assay for human Peroxisome Proliferator-activated Receptor alpha (PPARa) (AID 2283001; active means hit-call score of the fitted dose curve at least 0.9, where 1 is the maximum)
human Peroxisome Proliferator-activated Receptor alpha (PPARa), PPARA (gene 5465), sequence (Q07869 whole entry, looked up, the tested form may be a part): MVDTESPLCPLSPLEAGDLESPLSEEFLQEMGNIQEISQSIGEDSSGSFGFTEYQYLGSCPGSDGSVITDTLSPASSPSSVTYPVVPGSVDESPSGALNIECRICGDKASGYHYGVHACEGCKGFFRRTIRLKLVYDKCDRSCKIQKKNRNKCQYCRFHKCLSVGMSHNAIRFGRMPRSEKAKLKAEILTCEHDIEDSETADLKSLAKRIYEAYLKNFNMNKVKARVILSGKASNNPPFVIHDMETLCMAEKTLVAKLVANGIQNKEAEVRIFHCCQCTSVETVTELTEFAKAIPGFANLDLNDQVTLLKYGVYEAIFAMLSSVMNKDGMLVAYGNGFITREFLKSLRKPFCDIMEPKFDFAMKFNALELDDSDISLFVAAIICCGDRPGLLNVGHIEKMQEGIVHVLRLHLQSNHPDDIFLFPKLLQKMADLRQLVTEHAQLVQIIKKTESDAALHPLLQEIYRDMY
Method in brief: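 HepG2 cells transiently transfected with multiplexed GAL4-UAS reporters driven by exogenous chimeric NR-Gal4 proteins; reporter mRNA measured after 24 h dosing. Read-out by RT-PCR, 6-FAM labelling, HpaI digestion and capillary electrophoresis; gain of signal versus DMSO.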

[4] = read-out: Intercellular Adhesion Molecule 1 (ICAM1), ICAM1 (gene 3383); assay: BSK_3C_ICAM1: BioMAP Diversity Plus: 3C Assay for Intercellular Adhesion Molecule 1 (ICAM1) Biomarker Activity (AID 2283003); conditions: primary human endothelial cells (HUVEC); actives raise or lower the signal
Method in brief: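 HUVEC primary cells stimulated under 3C conditions; ICAM1 measured by ELISA 24 h after compound dosing. Curves fitted bidirectionally against the DMSO baseline. Overt cytotoxicity checked by SRB staining of parallel cultures.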

[5] = target: human Retinoic Acid Receptor beta (RARb), RARB (gene 5915) (UniProt P10826); assay: ATG_RARb_TRANS: Attagene TRANS-FACTORIAL HepG2 Assay for human Retinoic Acid Receptor beta (AID 2283004; active means hit-call score of the fitted dose curve at least 0.9, where 1 is the maximum)
Method in brief: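 Transient transfection of HepG2 with multiple reporter units → chemical dosing, 24 h → total RNA isolation → RT with oligo(dT) → reporter-specific PCR, 6-FAM primer extension, HpaI digest → capillary electrophoresis. Positive direction vs DMSO control.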

[6] = target: Retinoic acid receptor alpha (Homo sapiens) (UniProt P10276); assay: ATG_RARa_TRANS: Attagene TRANS-FACTORIAL HepG2 Assay for human Retinoic Acid Receptor alpha (RARa) (AID 2283005; active means hit-call score of the fitted dose curve at least 0.9, where 1 is the maximum)
Retinoic acid receptor alpha (Homo sapiens), sequence (P10276 whole entry, looked up, the tested form may be a part): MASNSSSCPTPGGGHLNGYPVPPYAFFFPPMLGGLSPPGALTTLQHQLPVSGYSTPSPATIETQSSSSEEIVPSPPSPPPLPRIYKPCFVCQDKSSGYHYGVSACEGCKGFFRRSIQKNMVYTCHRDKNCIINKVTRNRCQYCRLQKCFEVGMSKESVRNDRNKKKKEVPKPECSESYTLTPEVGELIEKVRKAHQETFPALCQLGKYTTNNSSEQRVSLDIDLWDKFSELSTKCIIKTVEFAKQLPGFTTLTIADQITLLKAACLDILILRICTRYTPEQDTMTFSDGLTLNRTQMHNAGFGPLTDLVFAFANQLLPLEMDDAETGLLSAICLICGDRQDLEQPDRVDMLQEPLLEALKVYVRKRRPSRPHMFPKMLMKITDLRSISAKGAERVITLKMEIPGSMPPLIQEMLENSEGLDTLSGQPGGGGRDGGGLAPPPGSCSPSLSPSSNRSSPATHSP
Method in brief: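 HepG2 transiently transfected with multiplex GAL4-UAS reporter units including a human RARa–GAL4 chimera; 24 h compound exposure. Reporter mRNA quantified by RT-PCR, 6-FAM labeling and capillary electrophoresis; gain of signal versus DMSO.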

[7] = BSK_3C_Proliferation: Cell Proliferation Assessment in the BioMAP Diversity Plus: 3C Assay (AID 2283006); conditions: primary human endothelial cells (HUVEC);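 on AC50: potency may reflect either rise or fall in cell number versus DMSO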
Method in brief: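 Subconfluent HUVEC (3C system) cultured with chemical; relative cell number read at 48 h by sulforhodamine B total-protein staining (0.1% SRB after 10% TCA fixation, 560 nm). Bidirectional fit relative to DMSO.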

[8] = target: Peroxisome proliferator-activated receptor gamma (Homo sapiens) (UniProt P37231); assay: ATG_PPARg_TRANS: Attagene TRANS-FACTORIAL HepG2 Assay for human Peroxisome Proliferator-activated Receptor-gamma (PPARg) (AID 2283007; active means hit-call score of the fitted dose curve at least 0.9, where 1 is the maximum)
Peroxisome proliferator-activated receptor gamma (Homo sapiens), sequence (P37231 whole entry, looked up, the tested form may be a part): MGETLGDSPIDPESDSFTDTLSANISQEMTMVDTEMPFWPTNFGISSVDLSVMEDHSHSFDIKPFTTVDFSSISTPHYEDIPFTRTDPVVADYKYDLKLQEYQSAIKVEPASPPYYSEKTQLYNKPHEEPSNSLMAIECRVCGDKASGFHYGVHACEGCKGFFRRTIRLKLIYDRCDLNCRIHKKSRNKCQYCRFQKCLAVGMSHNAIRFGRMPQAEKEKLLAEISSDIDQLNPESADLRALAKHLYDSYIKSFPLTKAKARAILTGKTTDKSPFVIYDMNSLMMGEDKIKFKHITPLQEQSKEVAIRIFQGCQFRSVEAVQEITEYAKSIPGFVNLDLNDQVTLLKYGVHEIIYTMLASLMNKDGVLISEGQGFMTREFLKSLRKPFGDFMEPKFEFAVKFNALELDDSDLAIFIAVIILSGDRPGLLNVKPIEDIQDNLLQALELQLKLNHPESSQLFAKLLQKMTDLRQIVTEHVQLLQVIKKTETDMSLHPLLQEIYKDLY
Method in brief: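 Transient transfection of HepG2 with GAL4-UAS-driven reporter units; chemical dosing 24 h; total RNA → oligo(dT) RT → PCR with reporter primers → 6-FAM primer extension → HpaI digest 2 h 37 C → capillary electrophoresis. Positive direction vs DMSO.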

[9] = target: Nuclear receptor subfamily 1 group I member 2 (Homo sapiens) (UniProt O75469); assay: ATG_PXR_TRANS: Attagene TRANS-FACTORIAL HepG2 Assay for human Pregnane X Receptor (PXR) (AID 2283008; active means hit-call score of the fitted dose curve at least 0.9, where 1 is the maximum)
Nuclear receptor subfamily 1 group I member 2 (Homo sapiens), sequence (O75469 whole entry, looked up, the tested form may be a part): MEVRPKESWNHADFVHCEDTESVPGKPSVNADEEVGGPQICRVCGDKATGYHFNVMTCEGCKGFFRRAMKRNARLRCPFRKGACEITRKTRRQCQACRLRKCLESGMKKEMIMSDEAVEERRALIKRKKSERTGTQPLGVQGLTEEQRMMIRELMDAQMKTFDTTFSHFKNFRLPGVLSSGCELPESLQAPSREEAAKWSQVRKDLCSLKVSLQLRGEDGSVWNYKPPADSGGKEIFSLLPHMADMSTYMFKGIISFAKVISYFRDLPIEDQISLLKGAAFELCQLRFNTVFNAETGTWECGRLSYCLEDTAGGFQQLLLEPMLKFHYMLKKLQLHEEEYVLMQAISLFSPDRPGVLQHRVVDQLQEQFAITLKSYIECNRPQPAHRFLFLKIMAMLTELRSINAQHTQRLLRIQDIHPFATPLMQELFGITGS
Method in brief: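 Fluorescence intensity of FAM-labelled, HpaI-digested reporter amplicons, separated by capillary electrophoresis, quantifies induction. HepG2 cells with PXR-Gal4 trans-reporter system were exposed 24 h; DMSO defines baseline.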

[10] = target: human Retinoic Acid Receptor gamma (RARg), RARG (gene 5916) (UniProt P13631); assay: ATG_RARg_TRANS: Attagene TRANS-FACTORIAL HepG2 Assay for human Retinoic Acid Receptor gamma (RARg) (AID 2283009; active means hit-call score of the fitted dose curve at least 0.9, where 1 is the maximum)
human Retinoic Acid Receptor gamma (RARg), RARG (gene 5916), sequence (P13631 whole entry, looked up, the tested form may be a part): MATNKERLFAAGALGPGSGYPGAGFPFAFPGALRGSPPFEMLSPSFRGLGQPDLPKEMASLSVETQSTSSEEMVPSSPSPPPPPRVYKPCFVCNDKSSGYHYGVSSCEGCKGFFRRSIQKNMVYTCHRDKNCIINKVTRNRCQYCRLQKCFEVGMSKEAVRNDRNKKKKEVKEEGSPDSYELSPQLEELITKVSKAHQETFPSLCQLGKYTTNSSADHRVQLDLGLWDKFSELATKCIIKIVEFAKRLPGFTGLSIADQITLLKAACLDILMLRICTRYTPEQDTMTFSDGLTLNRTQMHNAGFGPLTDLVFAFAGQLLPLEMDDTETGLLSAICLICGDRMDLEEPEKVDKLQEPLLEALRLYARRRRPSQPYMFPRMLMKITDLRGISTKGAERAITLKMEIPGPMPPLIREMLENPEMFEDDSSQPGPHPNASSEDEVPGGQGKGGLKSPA
Method in brief: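 HepG2 transiently transfected with GAL4-UAS reporter units and chimeric NR-Gal4 constructs; 24 h compound exposure. Reporter mRNA quantified by RT-PCR, FAM labeling, HpaI digestion and capillary electrophoresis; gain-of-signal versus DMSO.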

[11] = target: human RAR-related Orphan Receptor gamma (RORg), RORC (gene 6097) (UniProt P51449); assay: ATG_RORg_TRANS: Attagene TRANS-FACTORIAL HepG2 Assay for human RAR-related Orphan Receptor gamma (RORg) (AID 2283011; active means hit-call score of the fitted dose curve at least 0.9, where 1 is the maximum)
Method in brief: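 First, HepG2 liver cells were transfected with GAL4-UAS-driven reporter constructs and the RORg-Gal4 fusion. Next, they were treated with chemical for 24 h. Finally, reporter mRNA was quantified by RT-PCR and capillary electrophoresis, with upward activity fitted against DMSO.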

[12] = target: human Retinoid X Receptor beta (RXRb), RXRB (gene 6257) (UniProt P28702); assay: ATG_RXRb_TRANS: Attagene TRANS-FACTORIAL HepG2 Assay for human Retinoid X Receptor beta (RXRb) (AID 2283013; active means hit-call score of the fitted dose curve at least 0.9, where 1 is the maximum)
human Retinoid X Receptor beta (RXRb), RXRB (gene 6257), sequence (P28702 whole entry, looked up, the tested form may be a part): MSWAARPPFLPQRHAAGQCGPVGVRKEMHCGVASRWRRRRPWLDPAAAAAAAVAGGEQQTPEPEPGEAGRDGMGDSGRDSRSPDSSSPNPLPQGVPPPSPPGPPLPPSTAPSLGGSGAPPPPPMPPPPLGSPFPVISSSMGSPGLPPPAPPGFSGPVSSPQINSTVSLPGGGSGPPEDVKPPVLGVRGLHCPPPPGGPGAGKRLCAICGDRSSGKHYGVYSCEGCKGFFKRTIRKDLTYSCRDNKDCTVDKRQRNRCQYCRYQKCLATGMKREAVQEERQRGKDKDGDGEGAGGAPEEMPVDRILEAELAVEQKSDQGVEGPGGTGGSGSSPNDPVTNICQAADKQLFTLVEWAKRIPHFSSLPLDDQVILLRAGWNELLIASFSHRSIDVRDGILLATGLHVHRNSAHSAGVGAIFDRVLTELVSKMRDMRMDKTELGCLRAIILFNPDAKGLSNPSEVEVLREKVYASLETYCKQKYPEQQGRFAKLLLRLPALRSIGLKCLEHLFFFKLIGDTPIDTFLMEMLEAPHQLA
Method in brief: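 HepG2 cells were transiently transfected with multiplexed GAL4-UAS reporters and a chimeric RXRb-Gal4 construct, then exposed for 24 h. Reporter mRNA was quantified by RT-PCR, FAM labeling, HpaI digestion and capillary electrophoresis; gain of signal was scored against DMSO.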

[13] = target: human Thyroid Receptor alpha (THRa1), THRA (gene 7067) (UniProt P10827); assay: ATG_THRa1_TRANS: Attagene TRANS-FACTORIAL HepG2 Assay for human Thyroid Receptor alpha (THRa1) (AID 2283014; active means hit-call score of the fitted dose curve at least 0.9, where 1 is the maximum)
human Thyroid Receptor alpha (THRa1), THRA (gene 7067), sequence (P10827 whole entry, looked up, the tested form may be a part): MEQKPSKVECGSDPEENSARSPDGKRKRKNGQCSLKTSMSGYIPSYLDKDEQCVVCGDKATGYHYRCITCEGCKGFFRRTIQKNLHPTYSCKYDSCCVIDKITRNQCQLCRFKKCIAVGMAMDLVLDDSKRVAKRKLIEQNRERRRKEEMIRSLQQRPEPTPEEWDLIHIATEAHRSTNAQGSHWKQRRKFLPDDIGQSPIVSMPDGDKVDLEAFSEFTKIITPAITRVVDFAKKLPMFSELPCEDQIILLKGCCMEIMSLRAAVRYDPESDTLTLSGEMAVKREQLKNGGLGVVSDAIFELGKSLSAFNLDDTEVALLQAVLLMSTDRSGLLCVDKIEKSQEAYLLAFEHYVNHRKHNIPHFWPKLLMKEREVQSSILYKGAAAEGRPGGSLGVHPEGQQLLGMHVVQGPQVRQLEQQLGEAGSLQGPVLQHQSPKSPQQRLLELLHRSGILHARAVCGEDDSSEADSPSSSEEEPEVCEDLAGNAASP
Method in brief: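 Reporter transcript induction, read by capillary electrophoresis of 6-FAM-labelled RT-PCR products, reflects activity of a transfected THRa1-Gal4 fusion in HepG2 liver cells. Cells were dosed for 24 h; activity was fitted in the positive direction against DMSO.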

[14] = read-out: E-selectin (Homo sapiens) (UniProt P16581); assay: BSK_3C_Eselectin: BioMAP Diversity Plus: 3C Assay for Eselectin Biomarker Activity (AID 2283015); conditions: primary human endothelial cells (HUVEC); actives raise or lower the signal;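 further: cell surface E-selectin protein quantified by ELISA 24 h after dosing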
Method in brief: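 ELISA read-out of E-selectin on endothelial monolayers after 24 h chemical treatment. Human umbilical vein primary cells served as the system, with DMSO defining baseline activity for bidirectional fitting.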

[15] = read-out: Interleukin-1 alpha (IL1a), IL1A (gene 3552); assay: BSK_BE3C_IL1a: BioMAP Diversity Plus: BE3C Assay for Interleukin-1 alpha (IL1a) Biomarker Activity (AID 2283016); conditions: primary human bronchial epithelial cells; actives raise or lower the signal
Method in brief: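 Human primary bronchial epithelial cells, 24 h chemical exposure; IL-1a quantified by ELISA, fitted bidirectionally against DMSO. Cytotoxicity assessed in parallel by SRB total-protein staining at the time of measurement.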

[16] = read-out: Monocyte Chemoattractant Protein-1 (MCP1), CCL2 (gene 6347); assay: BSK_3C_MCP1: BioMAP Diversity Plus: 3C Assay for Monocyte Chemoattractant Protein-1 (MCP1) Biomarker Activity (AID 2283017); conditions: primary human endothelial cells (HUVEC); actives raise or lower the signal
Method in brief: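 ELISA read-out of MCP-1 from human umbilical vein endothelial cell cultures harvested 24 h post-dosing. Gain or loss of signal was fitted relative to DMSO.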

[17] = read-out: Human Leukocyte Antigen - DR isotype (HLADR), HLA-DRA (gene 3122); assay: BSK_3C_HLADR: BioMAP Diversity Plus: 3C Assay for Human Leukocyte Antigen - DR isotype (HLADR) Biomarker Activity (AID 2283019); conditions: primary human endothelial cells (HUVEC); actives raise or lower the signal;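 further: ELISA of cell-surface HLA-DR on HUVEC 24 h after dosing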
Method in brief: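 ELISA readout of surface HLA-DR on human umbilical vein endothelium, taken 24 h after chemical treatment. Gain- and loss-of-signal were both fitted relative to DMSO.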

[18] = target: human Peroxisome Proliferator-activated Receptor delta (PPARd), PPARD (gene 5467) (UniProt Q03181); assay: ATG_PPARd_TRANS: Attagene TRANS-FACTORIAL HepG2 Assay for human Peroxisome Proliferator-activated Receptor delta (PPARd) (AID 2283002; active means hit-call score of the fitted dose curve at least 0.9, where 1 is the maximum)
human Peroxisome Proliferator-activated Receptor delta (PPARd), PPARD (gene 5467), sequence (Q03181 whole entry, looked up, the tested form may be a part): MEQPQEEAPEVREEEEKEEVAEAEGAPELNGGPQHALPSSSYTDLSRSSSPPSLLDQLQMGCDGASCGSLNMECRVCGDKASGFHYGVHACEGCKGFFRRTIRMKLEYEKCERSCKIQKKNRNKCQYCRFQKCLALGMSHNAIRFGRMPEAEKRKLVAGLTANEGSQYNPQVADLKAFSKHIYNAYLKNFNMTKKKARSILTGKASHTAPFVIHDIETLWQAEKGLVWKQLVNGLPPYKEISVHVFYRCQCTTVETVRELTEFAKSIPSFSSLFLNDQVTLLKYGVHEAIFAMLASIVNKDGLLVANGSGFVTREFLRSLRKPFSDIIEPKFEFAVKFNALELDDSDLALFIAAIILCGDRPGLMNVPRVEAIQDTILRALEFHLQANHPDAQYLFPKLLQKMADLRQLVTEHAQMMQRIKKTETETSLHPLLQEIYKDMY
Method in brief: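 HepG2 cells transiently transfected with GAL4-UAS multiplexed reporter units driven by exogenous chimeric NR-GAL4 proteins; 24 h compound exposure. Reporter mRNA measured by RT-PCR, 6-FAM primer extension, HpaI digestion and capillary electrophoresis; gain of signal fitted relative to DMSO.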

[19] = target: Retinoic acid receptor RXR-alpha (Homo sapiens) (UniProt P19793); assay: ATG_RXRa_TRANS: Attagene TRANS-FACTORIAL HepG2 Assay for human Retinoid X Receptor alpha (RXRa) (AID 2283012; active means hit-call score of the fitted dose curve at least 0.9, where 1 is the maximum)
Retinoic acid receptor RXR-alpha (Homo sapiens), sequence (P19793 whole entry, looked up, the tested form may be a part): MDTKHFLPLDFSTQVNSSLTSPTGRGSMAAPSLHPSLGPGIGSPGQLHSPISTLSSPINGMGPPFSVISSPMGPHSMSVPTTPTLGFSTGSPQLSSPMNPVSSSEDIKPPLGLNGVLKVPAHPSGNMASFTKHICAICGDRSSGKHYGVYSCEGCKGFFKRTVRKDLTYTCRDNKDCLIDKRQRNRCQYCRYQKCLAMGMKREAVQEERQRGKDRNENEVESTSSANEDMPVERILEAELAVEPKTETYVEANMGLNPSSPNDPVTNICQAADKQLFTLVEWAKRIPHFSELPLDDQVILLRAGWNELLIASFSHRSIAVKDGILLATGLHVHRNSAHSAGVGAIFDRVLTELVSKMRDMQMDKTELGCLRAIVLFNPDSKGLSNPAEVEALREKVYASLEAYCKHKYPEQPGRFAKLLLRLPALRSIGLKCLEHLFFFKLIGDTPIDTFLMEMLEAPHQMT
Method in brief: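 HepG2 cells transiently transfected with GAL4-UAS reporter units and chimeric RXRa-Gal4 protein, treated 24 h. Reporter mRNA measured by RT-PCR, fluorescent labelling, HpaI digestion and capillary electrophoresis. Induction fitted against DMSO.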

[20] = read-out: Monocyte Chemoattractant Protein-1 (MCP1), CCL2 (gene 6347); assay: BSK_4H_MCP1: BioMAP Diversity Plus: 4H Assay for Monocyte Chemoattractant Protein-1 (MCP1) Biomarker Activity (AID 2283018); conditions: primary human endothelial cells (HUVEC); actives raise or lower the signal
Method in brief: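 Human umbilical vein endothelial cells (4H system) exposed to chemicals for 24 h in 96-well format. MCP-1 measured by ELISA; bidirectional fitting against DMSO, with SRB total-protein staining in parallel cultures for cytotoxicity.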

Measured: AC50

E-selectin (Homo sapiens), sequence (P16581 whole entry, looked up): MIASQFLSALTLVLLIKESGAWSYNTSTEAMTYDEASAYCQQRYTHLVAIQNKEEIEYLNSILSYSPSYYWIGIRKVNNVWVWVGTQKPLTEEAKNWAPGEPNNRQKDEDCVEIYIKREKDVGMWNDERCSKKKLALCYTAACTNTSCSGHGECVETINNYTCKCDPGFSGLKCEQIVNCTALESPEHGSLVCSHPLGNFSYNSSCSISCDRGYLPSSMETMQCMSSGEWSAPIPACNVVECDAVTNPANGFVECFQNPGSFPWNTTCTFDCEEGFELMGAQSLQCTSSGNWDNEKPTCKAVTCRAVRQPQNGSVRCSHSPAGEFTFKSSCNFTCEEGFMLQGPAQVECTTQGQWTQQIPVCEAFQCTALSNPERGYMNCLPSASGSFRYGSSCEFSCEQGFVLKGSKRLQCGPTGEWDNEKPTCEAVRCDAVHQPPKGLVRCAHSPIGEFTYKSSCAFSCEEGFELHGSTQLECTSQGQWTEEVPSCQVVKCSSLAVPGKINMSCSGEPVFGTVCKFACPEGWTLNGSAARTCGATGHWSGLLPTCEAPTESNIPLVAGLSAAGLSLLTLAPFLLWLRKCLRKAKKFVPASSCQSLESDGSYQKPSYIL

c1cc2c3c(cccc3c1)CC2
not listed: [18] | [19] | [20]
inactive: all other assays above

COP(=O)(CCC(=O)NCO)OC
inactive: [1] | [2] | [18] | [4] | [7] | [8] | [19] | [14] | [15] | [16] | [20] | [17]
active: [2] 0.15 µM

CSC(C)(C)C=NO
not listed: [5] | [6] | [8] | [9] | [10] | [11] | [13]
inactive: all other assays above

c1ccc2c(c1)Nc1ccccc1S2
active: [7] 21.6 µM | [8] 26.7 µM | [9] 11.1 µM | [12] 3.98 µM
not listed: [5] | [6] | [10] | [11] | [20]
inactive: all other assays above

CCOS(=O)(=O)OCC
not listed: [5] | [6] | [8] | [9] | [10] | [11] | [12] | [19]
inactive: all other assays above

ClC(Cl)(Cl)c1ccccc1
not listed: [5] | [6] | [8] | [9] | [10] | [11] | [12] | [13]
inactive: all other assays above

CN(C)C(=O)Cl
not listed: [8] | [11] | [18] | [19] | [20]
inactive: all other assays above

ClC(Cl)c1ccccc1
not listed: [5] | [8] | [10] | [20]
inactive: all other assays above

O=C(O)C=CC(F)(C(F)(F)F)C(F)(F)F
not listed: [5] | [6] | [11] | [12] | [20]
inactive: all other assays above
